From PubChem BioAssay
A1 inh: inhibitors of the anti-apoptotic protein A1, read as caspase activation; AID 2462; caspase activation, % (test concentration not listed); MEF A1-2A-BIM cells, Caspase-Glo 3/7 luminescence, 3 h; percent of clofoctol response, vehicle zero; hit rate 0.066% among 330,000;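 active = over half of replicate activation scores above 10%, or exactly half above 10 with the replicate mean above 10; inconclusive = replicate mean below 10 yet half the replicates above 10; inactive = over half of replicates below 10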
GSIS activator: GLuc luminescence reporter in INS-1E cells, primary screen for activators of glucose-dependent secretion of insulin; INS-1E GLuc reporter insulin secretion, 2-3 h; activation, % at 16.6 µM; hit rate 0.61% among 370,000; AID 743287;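 active = lowest replicate activation of at least 40%, so every replicate reaches that level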;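 also: 0% = median of neutral control wells and 100% = median of IBMX positive control wells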
dFosB act: mouse delta FosB homodimer activation; purified delta FosB, TAMRA-CDK5 oligo fluorescence polarization; percent of positive-control signal above neutral wells; P13346; activation, % at 25 µM; AID 493131; hit rate 0.99% among 340,000;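 active = mean activation above about 17%, with every replicate also reaching it, limit read from the data, passing the limit was not always enough; inconclusive = only one of the two conditions met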
Target sequence (P13346 whole entry, looked up): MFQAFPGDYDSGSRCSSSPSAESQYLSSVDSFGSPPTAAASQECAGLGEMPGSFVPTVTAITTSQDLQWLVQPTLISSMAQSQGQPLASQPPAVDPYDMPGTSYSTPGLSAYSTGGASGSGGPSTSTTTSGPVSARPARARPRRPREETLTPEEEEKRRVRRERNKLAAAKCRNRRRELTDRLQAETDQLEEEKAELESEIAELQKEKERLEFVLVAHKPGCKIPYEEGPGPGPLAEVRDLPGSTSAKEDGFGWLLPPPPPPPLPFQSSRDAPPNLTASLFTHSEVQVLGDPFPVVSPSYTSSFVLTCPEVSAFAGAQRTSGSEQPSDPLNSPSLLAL
Neddylation inh: cullin neddylation inhibition; P61081+Q13564; TR-FRET cullin neddylation, biochemical; inhibition, % at 25 µM; hit rate 0.58% among 360,000; AID 651699; in the data active = inhibition above about 36%
Vif imaging: blocks HIV Vif function; HEK293T cells, Vif self-association by quenched fluorescence, imaging, 24 h; inhibition, % at 7.49 µM; hit rate 0.35% among 340,000; AID 602346; in the data active = inhibition above about 50%, passing the limit was not always enough; inconclusive = no clear call, values can overlap the other calls; inactive = below about 31%
Starred values were filed as active, the others as inactive; ? = inconclusive; / = no result given; ! = not confirmed by another sample. Hits are enriched below; roughly 1.9% of the tested compounds scored in any of these assays.

SMILES	A1 inh	GSIS activator	dFosB act	Neddylation inh	Vif imaging
Cc1nn(-c2ccccc2)c(C)c1/C=N/Nc1nc2ccccc2[nH]1	-6.4	-19.0	26.8*	29.4	-8.8
N#Cc1cccc(C(=O)Nc2ccc(S(=O)(=O)Nc3nccs3)cc2)c1	0.3	23.4	-9.8	-11.5	65.9*
Cc1nn(-c2ccccc2)c(Cl)c1CN(C(=O)CCl)c1ccc(Cl)cc1	6.2*	15.4	-11.2	5.3	10.7
CCN(c1ccccc1)c1nc(Cl)nc2c1cnn2C	/	45.6*	-7.7	17.1	?
O=C(COc1ccc([N+](=O)[O-])cc1)NNC(=O)c1cccs1	0.8	7.2	5.9	-17.5	52.6*
COc1ccc(C(C)=NNC(=O)c2cccc(S(=O)(=O)N3CCCC3)c2)cc1	2.7	-7.7	-6.0	-6.0	-12.5
C/C(Cl)=C/CSc1nc2c(c(=O)[nH]c(=O)n2C)n1C(C)C	0.0	74.4*	-7.6	-1.6	-1.0
CCOC(=O)N1CCN(S(=O)(=O)N2CCCC(C(=O)NCc3cc(OC)ccc3OC)C2)CC1 (stereo unspecified)	/	99.4*	/	13.0	7.9
C=C(C)CN1CCN(c2ccc(N3C(=O)CCCC3=O)cc2[N+](=O)[O-])CC1	0.5	49.6*	-4.4	-13.7	9.4
O=C(CN1C(=O)/C(=C/c2ccccc2)SC1=S)NNC(=O)c1ccccc1O	-0.3	-11.4	?	-6.9	12.8
CC(C)(C(=O)N1CCC1(C)C(=O)NS(=O)(=O)c1cccc(Cl)c1)c1ccccc1 (stereo unspecified)	/	41.1*	/	-6.1	1.9
Cc1ccc(NC(=O)c2ccc(OCc3c(C)noc3C)cc2)cc1C	0.8	12.5	-11.3	6.0	-18.0
COc1cc(CCC(=O)OCn2nnc3ccccc3c2=O)cc(OC)c1OC	0.5	4.0	7.5	-2.3	58.5*
C[C@@H]1CN([C@@H](C)CO)S(=O)(=O)c2ccc(C3=CCCC3)cc2O[C@H]1CN(C)Cc1cccnc1	/	12.7	/	/	/
COc1ccc(CCNS(=O)(=O)c2cccc(C)c2)cc1OC	0.2	89.8*	-0.9	3.2	1.6
COC(=O)C[C@@H]1C[C@H]2c3cc(NC(=O)CN(C)C)ccc3O[C@H]2[C@@H](CO)O1	/	8.5	/	/	/
Cc1cccc(Nc2nc(N)c([N+](=O)[O-])c(N3CCCC(C)C3)n2)c1 (stereo unspecified)	3.0	1.7	44.8*	-18.3	-5.6
O=C(NN=C1CCCC1)c1cc(-c2ccccc2)n[nH]1	0.6	48.1*	-4.8	-1.1	-0.2
O=C1C(Cl)=C(N2CCOCC2)C(=O)N1c1cccc(Cl)c1	-0.2	44.7*	-8.4	-7.5	2.1
CC(=O)Nc1ccc(NC(=O)Cn2c(-c3ccc(F)cc3)cnc2SCC(=O)Nc2c(C)cccc2C)cc1	0.4	/	64.3*	0.7	-13.7
Cc1ccc(NC(=O)c2ncn(CC(=O)NCc3ccccc3)n2)cc1C	/	-0.4	0.3	2.2	/
C1CCN(CCCNC2C3CC4CC(C3)CC2C4)C1 (stereo unspecified)	0.7	40.3*	1.9	7.1	-1.8
COCC#Cc1cnc2c(c1)C(=O)N([C@H](C)CO)C[C@@H](C)[C@H](CN(C)C(=O)C1CCC1)O2	/	1.5	/	/	/
NC(=O)c1c(NC(=O)c2cccc(N3C(=O)CCC3=O)c2)sc2c1CCCCC2	-0.3	8.2	12.4	51.7*	/
Cc1noc(C)c1NC(=O)Nc1ccc2c(c1)CC(=O)N([C@@H](C)CO)C[C@@H](C)[C@H](CN(C)S(=O)(=O)c1cn(C)cn1)O2	/	18.5	/	/	/
SMILES	A1 inh	GSIS activator	dFosB act	Neddylation inh	Vif imaging
O=C(CC(F)(F)F)N1C[C@H]2[C@@H](c3ccccc31)[C@@H](CO)N2C(=O)c1cccnc1	/	-0.2	/	/	/
C[C@H](CO)N1C[C@H](C)[C@@H](CN(C)Cc2ccc(C(=O)O)cc2)Oc2ccc(NS(=O)(=O)c3ccccc3)cc2C1=O	/	12.4	/	/	/
O=C(NNC(=O)c1csc(N2CCOCC2)n1)c1ccc(Cl)nc1	0.6	14.0	1.5	11.5	0.4
C[C@@H]1CN([C@H](C)CO)C(=O)CCCn2cc(nn2)CO[C@H]1CN(C)S(=O)(=O)c1cccs1	/	40.9*!	/	0.0	26.0
N#Cc1c(Nc2ccccc2)sc(C(=O)c2ccc(F)cc2)c1N	0.8	-11.4	-37.7	-4.9	-11.6
C=CCSc1nc2c(c(=O)[nH]c(=O)n2C)n1C(C)C	-1.1	/	0.1	-1.6	-2.4
O=C(Nc1ccc(NC(=S)NC(=O)c2ccco2)cc1)c1ccc(Br)cc1	/	/	/	4.5	53.3*
Cc1ccc(Nc2nc(C)nc3c2oc2ccccc23)cc1	0.3	/	-13.5	37.0*	-3.7
C[C@@H]1CN([C@H](C)CO)C(=O)c2cc(NS(=O)(=O)c3cccs3)ccc2O[C@@H](C)CCCCO[C@@H]1CN(C)C(=O)Cc1ccccc1	/	-25.4	/	/	/
CO[C@@H](C(=O)N(C)C[C@H]1OCc2ccccc2-c2ccccc2C(=O)N([C@H](C)CO)C[C@@H]1C)c1ccccc1	/	5.8	/	/	/
CCOC(=O)c1ccc(NC(=O)c2nc[nH]c2C(=O)N[C@H](C)CO)cc1	/	55.8*	/	8.0	24.6
COc1ccc(CCNC(=O)COC(=O)/C=C/c2cc(OC)ccc2OC)cc1	-0.5	17.3	-6.2	49.2*	-1.5
COC1(OC)N=C(N)C2(C#N)C(c3ccccc3)NC(C)=CC12C#N (stereo unspecified)	-0.6	/	-8.7	/	7.4
Cc1nc2ccc3nc(NC(=O)c4ccc5c(c4)OCCO5)sc3c2s1	-0.5	37.8	173.1*	-81.2	9.3
CC(C)Oc1ccc(C(=O)N/N=C/c2ccc(-c3ccc(S(=O)(=O)Nc4ncccn4)cc3)o2)cc1	0.7	/	-3.7	48.3*	2.0
COc1ccccc1CNC(=O)C[C@H]1CC[C@H]2[C@@H](COc3ccc(NC(=O)Nc4ccc(F)c(F)c4)cc3C(=O)N2C)O1	/	-12.4	/	/	/
COc1cccc(/C=N/Nc2nc(Nc3ccccc3)nc(-n3nc(C)cc3C)n2)c1O	0.2	-34.2	41.5*	0.4	/
NC1=NC[C@H](Cc2ccccc2)N1CCCCC1CCCCC1	0.1	469.5*	-2.8	-6.0	-4.2
C#CC(=O)CC1(CN(Cc2ccccc2)C(=O)OC(C)(C)C)CCCCC1	/	53.9*	-13.7	-41.4	/
C[C@@H]1CN([C@H](C)CO)C(=O)c2cc(NC(=O)CCCN(C)C)ccc2O[C@@H](C)CCCCO[C@H]1CN(C)S(=O)(=O)c1cccs1	/	3.3	/	/	/
Cc1ccc(NC(=O)CSc2nc3c([nH]c4ccccc43)c(=O)n2C)cc1	-0.1	-6.5	8.1	-7.5	6.5
COc1ccc(Cl)cc1C(=O)Nc1cccc(-c2ccc3nncn3n2)c1	-0.3	43.0*	-27.3	-9.6	-8.3
COc1ccc(S(=O)(=O)N[C@H]2CC[C@H](CCn3cc(-c4ccccc4F)nn3)O[C@@H]2CO)cc1	/	-23.6	/	/	/
C[C@H](CO)N1C[C@H](C)[C@@H](CN(C)C(=O)c2cccc(F)c2)Oc2cc(C#CC3CCCC3)ccc2S1(=O)=O	/	-24.2	/	/	/
